In the supplement of paper PMC9177965 one finds cell viability activity data, which are given here for 40 molecules.

Each structure is given as a SMILES string.

The test system of the test is HT29 RNF43 G659fs (RNF43 659mut, CRISPR-edited). Nature of the test: cell viability activity relative to DMSO (negative = inhibition); higher = more viable cells (less growth inhibition). Conditions: 5 µM; 96 h. On the procedure:
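Broad Repurposing Library primary screen at a single dose of 5 uM. HT29 sg-Ctrl and HT29 RNF43 G659fs CRISPR-edited isogenic cells were seeded at 2500 cells/well in 384-well plates in duplicate and treated for 96 h. Viability was read by CellTiter-Glo and reported as % activity relative to DMSO, with MG132 as the positive control (negative = growth inhibition).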
On to `Cc1ccccc1N(C)C(=O)c1ccc([S+]([O-])c2nccs2)c([N+](=O)[O-])c1` (stereo not given), for which the cell viability activity was -49.2%.
`Cc1cccc(C)c1NC(=O)CN1CCN(CCCC(c2ccc(F)cc2)c2ccc(F)cc2)CC1`: the cell viability activity is -28.2%.
With `O=C(O)c1ccc[n+]([O-])c1` the figure was -66%; with `O=C(/C=C\n1cnc(-c2cc(C(F)(F)F)cc(C(F)(F)F)c2)n1)NNc1cnccn1`, -73.9%.
As to `COC(=O)Nc1nc2cc(C(=O)c3cccs3)ccc2[nH]1`, the cell viability activity is -64.5%.
With `CCNC(=O)c1noc(-c2cc(C(C)C)c(O)cc2O)c1-c1ccc(CN2CCOCC2)cc1` the figure was -86.6%.
Consider `CC(C)(C)c1ccc(-c2nc3ccccc3[nH]2)cc1`, for which the cell viability activity is -58.2%.
Regarding `CC(C)/N=c1\cc2n(-c3ccc(Cl)cc3)c3ccccc3nc-2cc1Nc1ccc(Cl)cc1`, the cell viability activity is -75.3%.
With `CN1CC[C@H](c2c(O)cc(O)c3c(=O)cc(-c4ccccc4Cl)oc23)[C@H](O)C1` the figure was -83.4%.
`CC(C)c1ccc(C(=O)N=C(N)N)cc1S(C)(=O)=O`: the cell viability activity was -25.7%.
Consider `Cc1ccc(C(=O)Nc2ccc(CN3CCN(C)CC3)c(C(F)(F)F)c2)cc1C#Cc1cnc2cccnn12`, for which the cell viability activity is -86.7%.
For `CC(=O)O[C@@]12CO[C@@H]1C[C@H](O)[C@@]1(C)C(=O)[C@H](O)C3=C(C)[C@@H](OC(=O)[C@H](O)[C@@H](NC(=O)OC(C)(C)C)c4ccccc4)C[C@@](O)([C@@H](OC(=O)c4ccccc4)[C@H]21)C3(C)C` the value was -58.2%; for `O=c1cc(N2CCOCC2)oc2c(-c3cccc4c3sc3ccccc34)cccc12`, -57.6%.
Turning to `CC(C)c1cc(C(=O)N2Cc3ccc(CN4CCN(C)CC4)cc3C2)c(O)cc1O`, the cell viability activity is -91.7%.
As to `CC(C=CC(=O)NO)=CC(C)C(=O)c1ccc(N(C)C)cc1` (stereo not given), the cell viability activity is -95.2%.
For `CCS(=O)(=O)c1cccc(-c2cc(C(=O)NC3CCN(C)CC3)c(C)c3[nH]c4ncc(C)cc4c23)c1` the value was -90.1%.
With `OCCN1CCN(CCCN2c3ccccc3Sc3ccc(Cl)cc32)CC1` the figure was -53.2%.
For `Cc1cnc(Nc2ccc(F)cc2Cl)nc1-c1c[nH]c(C(=O)N[C@H](CO)c2cccc(Cl)c2)c1` the value was -73.7%.
`CCC[C@H](NC(=O)/C(C#N)=C/c1cccc(Br)n1)c1ccccc1`: the cell viability activity is -95.3%.
As for `O=C(c1cn(Cc2cncn2Cc2ccc(Br)cc2)cc1-c1cccc2ccccc12)N1CCOCC1`, the cell viability activity is -42.8%.
For `Cc1ncc(NC(=O)c2ccc(CN3CCN(C)CC3)c(C(F)(F)F)c2)cc1Nc1nccc(-c2cccnc2)n1` the value was -33.9%; for `Cc1csc(-c2nnc(Nc3ccc(Oc4ncccc4-c4ccnc(N)n4)cc3)c3ccccc23)c1`, -28.2%.
On to `COc1cc(N2CCC(N3CCN(C)CC3)CC2)ccc1Nc1ncnc(Nc2ccccc2S(=O)(=O)C(C)C)n1`, for which the cell viability activity is -33.3%.
With `C[C@@H](Oc1cc(-c2cnn(C3CCNCC3)c2)cnc1N)c1c(Cl)ccc(F)c1Cl` the figure was -97.1%; with `O=C(NOC[C@H](O)CO)c1ccc(F)c(F)c1Nc1ccc(I)cc1F`, -81.1%; with `COc1ccc(-c2nc(N3CCOCC3)c3sc(CN(C)c4ncc(C(=O)NO)cn4)cc3n2)cn1`, -94.5%.
With `CN(c1ccccc1CNc1nc(Nc2ccc3c(c2)CC(=O)N3)ncc1C(F)(F)F)S(C)(=O)=O` the figure was -45.3%.
On to `O=C(Nc1ccncc1)Nc1ccc(-c2nc(N3CCOCC3)nc(N3C4CCC3COC4)n2)cc1`, for which the cell viability activity was -64.5%.
For `CN[C@@H](C)C(=O)N[C@H](C(=O)N1CCC[C@H]1C(=O)N[C@H]1c2ccccc2C[C@H]1OCC#CC#CCO[C@@H]1Cc2ccccc2[C@@H]1NC(=O)[C@@H]1CCCN1C(=O)[C@@H](NC(=O)[C@H](C)NC)C1CCCCC1)C1CCCCC1` the value was -58.1%; for `NC(=S)N/N=C/c1ncccc1N`, -58.9%.
Turning to `CC[C@H](CO)Nc1nc(NCc2ccc(-c3ccccn3)cc2)c2ncn(C(C)C)c2n1`, the cell viability activity is -92%.
`Cc1ccc(-n2nc(C(C)(C)C)cc2NC(=O)NCc2cc(F)ccc2Oc2ccc3c(cnn3CCO)c2)cc1`: the cell viability activity is -36.7%.
With `COC(=O)N[C@@H](C)CNc1nccc(-c2cn(C(C)C)nc2-c2cc(Cl)cc(NS(C)(=O)=O)c2F)n1` the figure was -69.5%; with `Clc1ccc(NN=C(c2ccccc2)c2ccccn2)nc1`, -70.7%; with `Cc1nc(N)sc1-c1ccnc(Nc2ccc(N3CCOCC3)cc2)n1`, -59.7%.
With `CC(C)N1CCN(c2ccc(OC[C@@H]3CO[C@@](Cn4cncn4)(c4ccc(Cl)cc4Cl)O3)cc2)CC1` the figure was -68%; with `FC(F)(F)Oc1ccc2nc(-c3ccc(OCCOCCOc4ccc(-c5nc6ccc(OC(F)(F)F)cc6[nH]5)nc4)cn3)[nH]c2c1`, -37.9%; with `O=C(CCCCCCC(=O)Nc1cccnc1)NO`, -42.9%.
On to `CC[C@@H](C(=O)[C@@H](C)[C@@H](O)[C@H](C)CCc1ccc(C)c(O)c1C(=O)O)[C@H]1O[C@](CC)([C@H]2CC[C@](O)(CC)[C@H](C)O2)C[C@@H]1C`, for which the cell viability activity is -65.8%.
Take `COc1cc([C@@H]2c3cc4c(cc3[C@@H](O[C@@H]3O[C@@H]5CO[C@@H](C)O[C@H]5[C@H](O)[C@H]3O)[C@H]3COC(=O)[C@H]23)OCO4)cc(OC)c1OP(=O)(O)O`: the cell viability activity was -25.3%.
